Several values for one entry are separate records, joined by “and”; a condition that tells them apart may be missing. Equal values may be shown once. Results filed as inconclusive are left out. Some compounds were tested as several samples or in several runs, with calls that do not always agree. Activity calls are given as the source filed them. Unless noted, calls follow the shape of the dose curve; as a rule, active = well fitted curve in the direction sought with a large enough effect in the repeat runs; inconclusive = weak or mixed curves; inactive = no such curve, though single readings can be large; an effect the other way counts as inactive or inconclusive.
Tests used:
[1] = qHTS assay to identify small molecule antagonists of the glucocorticoid receptor (GR) signaling pathway - cell viability counter screen (AID 720693); settings: GR-bla HeLa viability, CellTiter-Glo luminescence, 18 h, with 5 nM dexamethasone present; series mostly up to 58.5 µM; also: nearly all actives have a fitted effect of over 55% in size
[2] = qHTS assay for identifying genotoxic compounds that show differential cytotoxicity against isogenic chicken DT40 cell lines with known DNA damage response pathways - wild type cell line (AID 743012); settings: DT40 wild type chicken cells viability, CellTiter-Glo, 40 h; series mostly up to 68.4 µM; also: nearly all actives have a fitted effect of over 60% in size; also: potency is read from the fitted curve at half-maximal effect
In short: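 Luminescent ATP viability signal (CellTiter-Glo, 30 min RT) recorded after wild type DT40 cells were incubated with compounds for 40 h at 37 C/5% CO2.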

[3] = qHTS assay for identifying genotoxic compounds that show differential cytotoxicity against isogenic chicken DT40 cell lines with known DNA damage response pathways - Rev3 mutant cell line (AID 743014); settings: chicken DT40 Rev3-/- viability, CellTiter-Glo, 40 h; series mostly up to 68.4 µM; also: nearly all actives have a fitted effect of over 55% in size; also: potency is read from the fitted curve at half-maximal effect
[4] = qHTS assay for identifying genotoxic compounds that show differential cytotoxicity against isogenic chicken DT40 cell lines with known DNA damage response pathways - Rad54/Ku70 mutant cell line (AID 743015); settings: DT40 Rad54/Ku70 mutant viability, CellTiter-Glo, 40 h; series mostly up to 66.8 µM; also: nearly all actives have a fitted effect of over 60% in size; also: potency is read from the fitted curve at half-maximal effect
[5] = qHTS assay to identify small molecule antagonists of the androgen receptor (AR) signaling pathway using the MDA cell line - cell viability counter screen (AID 743041; also: nearly all actives have a fitted effect of over 45% in size); settings: MDA-kb2 viability, CellTiter-Fluor, 16 h, cells co-treated with R1881 androgen agonist; series mostly up to 70.3 µM
In short: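 Compound exposure lasted 16 h at 37C in MDA-kb2 AR-luc cells stimulated with R1881. Protease-based CellTiter-Fluor reagent was applied for the final 30 min and fluorescence measured.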

[6] = qHTS assay to identify small molecule antagonists of the thyroid receptor (TR) signaling pathway - cell viability counter screen (AID 743064); settings: GH3.TRE-Luc viability, CellTiter-Fluor, 24 h; series mostly up to 70.3 µM; also: nearly all actives have a fitted effect of over 50% in size; also: potency is read from the fitted curve at half-maximal effect
In short: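 GH3.TRE-Luc rat pituitary cells carrying a TRE-luciferase reporter were treated with compound plus 1 nM T3 (final) for 23.5 h at 37 °C. Viability was then read in the same wells by CellTiter-Fluor fluorescence after a further 30 min.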

[7] = qHTS assay to identify small molecule antagonists of the androgen receptor (AR) signaling pathway - cell viability counter screen (AID 743033; also: nearly all actives have a fitted effect of over 45% in size); settings: AR-bla HEK293 viability, CellTiter-Glo luminescence, 16 h; series mostly up to 58.5 µM
[8] = target: Androgen receptor (Homo sapiens) (UniProt P10275); assay: qHTS assay to identify small molecule antagonists of the androgen receptor (AR) signaling pathway (AID 743035; active = well fitted inhibition curve with a large enough effect in the signal ratio in the repeat runs, not every such curve was filed as active; the % refers to the signal ratio); settings: HEK293 AR-UAS-bla, R1881-stimulated, beta-lactamase FRET, 16 h; series mostly up to 58.5 µM
In short: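 Quantitative HTS of the Tox21 10K library used HEK293 AR-UAS-bla cells stimulated with R1881 alongside compound for 16 h at 37C, followed by beta-lactamase FRET detection (LiveBLAzer B/G, 2 h, RT).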

[9] = target: Androgen receptor (Homo sapiens) (UniProt P10275); assay: qHTS assay to identify small molecule agonists of the androgen receptor (AR) signaling pathway (AID 743036; active = well fitted activation curve with a large enough effect in the signal ratio in the repeat runs, with a control signal flat, not every such curve was filed as active; the % refers to the signal ratio); settings: HEK293 AR-UAS-bla GripTite, beta-lactamase FRET ratio, 16 h; series mostly up to 62.4 µM
In short: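 HEK293 cells stably carrying a UAS-driven beta-lactamase reporter (GeneBLAzer AR-UAS-bla-GripTite) were plated at 2,000 cells/well, rested 4 h at 37C, then exposed to compounds in DMSO for 16 h. LiveBLAzer B/G FRET substrate was added for 2 h at room temperature; fluorescence read.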

[10] = target: Androgen receptor (Homo sapiens) (UniProt P10275); assay: qHTS assay to identify small molecule agonists of the androgen receptor (AR) signaling pathway using the MDA cell line (AID 743040; also: nearly all actives have a fitted effect of over 20% in size); settings: MDA-kb2 AR-luc cells, MMTV luciferase, 16 h; activity change: at 70.3 µM (top of the series), stronger effect = higher value
In short: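 Testing was done with the MDA-kb2 AR-luc line, a human breast carcinoma stably transfected with MMTV-luciferase containing AR and GR response elements. Cells were exposed 16 h at 37C before ONE-Glo luminescence detection.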
% is scaled to controls: 0 for no effect and ±100 for the full control effect.

Chain of Androgen receptor (Homo sapiens) (P10275 whole entry, looked up): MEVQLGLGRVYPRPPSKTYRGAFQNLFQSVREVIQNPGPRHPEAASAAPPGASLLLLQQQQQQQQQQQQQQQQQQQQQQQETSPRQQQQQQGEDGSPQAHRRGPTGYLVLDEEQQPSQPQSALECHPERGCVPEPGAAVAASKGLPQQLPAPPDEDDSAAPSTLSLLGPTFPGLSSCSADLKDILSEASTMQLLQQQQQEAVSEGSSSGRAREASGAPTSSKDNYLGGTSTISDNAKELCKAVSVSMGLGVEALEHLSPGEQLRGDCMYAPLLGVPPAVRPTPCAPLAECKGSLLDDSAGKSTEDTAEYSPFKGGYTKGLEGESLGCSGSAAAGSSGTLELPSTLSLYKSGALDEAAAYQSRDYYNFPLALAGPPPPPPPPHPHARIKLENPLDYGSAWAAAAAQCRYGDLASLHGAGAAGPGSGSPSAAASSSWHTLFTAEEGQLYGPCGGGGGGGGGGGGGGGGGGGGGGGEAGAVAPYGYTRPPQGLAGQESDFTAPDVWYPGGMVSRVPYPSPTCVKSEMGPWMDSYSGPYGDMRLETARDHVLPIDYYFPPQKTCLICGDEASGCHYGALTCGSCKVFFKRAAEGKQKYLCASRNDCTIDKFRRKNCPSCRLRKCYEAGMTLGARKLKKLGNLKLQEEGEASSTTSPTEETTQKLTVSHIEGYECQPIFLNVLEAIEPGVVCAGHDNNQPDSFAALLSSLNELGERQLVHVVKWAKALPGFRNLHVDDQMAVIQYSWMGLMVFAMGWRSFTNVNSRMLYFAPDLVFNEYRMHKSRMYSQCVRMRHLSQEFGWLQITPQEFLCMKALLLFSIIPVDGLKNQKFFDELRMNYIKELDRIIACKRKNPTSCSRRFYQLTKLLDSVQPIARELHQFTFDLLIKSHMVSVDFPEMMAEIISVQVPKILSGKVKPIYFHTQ

COc1ccc(C(=O)c2c(C)n(CCN3CCOCC3)c3ccccc23)cc1
inactive: Potency [1] | Potency [5] | Potency [6]
active: Potency [2] 26.6 µM | Potency [3] 26.6 µM | Potency [4] 29.8 µM

CCCN(CCC)c1c([N+](=O)[O-])cc(C(C)C)cc1[N+](=O)[O-]
active: Potency [6] 61.1 µM
inactive and 54.5 µM (active): Potency [4]
inactive: Potency [1] | Potency [3] | Potency [7]
inactive and 61.1 µM (active): Potency [2]

CCOP(=O)(SC(C)CC)N1CCSC1=O (configuration not stated)
inactive: Potency [1] | Potency [2] | Potency [3] | Potency [4] | Potency [7] | Potency [6]

CCCCCCCCCCCCN=C(N)N
inactive: viability change, negative = cytotoxic [1] -13.6% [at 3.15 µM] | viability change, negative = cytotoxic [5] -10.3% [at 3.79 µM] | activity change, negative = cytotoxic [6] -13.9% [at 3.79 µM]
active: Potency [2] 0.845 µM | Potency [3] 1.89 µM | Potency [4] 1.06 µM

CN1CC[C@]23c4c5ccc(O)c4O[C@H]2[C@@H](O)CC[C@H]3[C@H]1C5
inactive: Potency [1] | Potency [2] | Potency [4] | Potency [7] | Potency [5] | Potency [6]

c1ccc2c(c1)sc1ccccc12
inactive: Potency [1] | Potency [2] | Potency [4] | Potency [7] | Potency [5] | Potency [6]

O=C(Cc1ccccc1)OCCc1ccccc1
inactive: Potency [1] | Potency [7] | Potency [5] | Potency [6]
active: Potency [2] 68.6 µM | Potency [4] 61.1 µM

C[C@H](N)[C@H](O)c1ccc(O)c(O)c1
inactive: Potency [1] | Potency [7]
active: Potency [2] 13.3 µM | Potency [3] 11.9 µM | Potency [4] 16.8 µM | Potency [6] 26.6 µM

C=CCc1ccccc1O
inactive: Potency [1] | Potency [2] | Potency [3] | Potency [4] | Potency [7] | Potency [6]

O=C(N/N=C/c1ccc([N+](=O)[O-])o1)c1cc([N+](=O)[O-])cc([N+](=O)[O-])c1O
inactive: Potency [1] | Potency [2] | Potency [4]

CCSCc1ccccc1OC(=O)NC
inactive: Potency [1] | Potency [4] | Potency [7] | Potency [5] | Potency [6]

CC[N+]1(CCOC(=O)C(O)(c2ccccc2)c2ccccc2)CCCCC1
inactive: Potency [1] | Potency [4] | Potency [7] | Potency [6]

C#C[C@]1(O)CC[C@H]2[C@@H]3CCC4=CC(=O)CCC4=C3C=C[C@@]21CC
active: Potency [2] 10.6 µM | Potency [3] 13.3 µM | Potency [4] 13.3 µM
inactive: Potency [7] | Potency [5] | Potency [6]

CC(=O)NNc1ccccc1
inactive: Potency [8] | Potency [9] | Potency [10]
active: Potency [2] 1.52 µM | Potency [3] 2.15 µM | Potency [4] 1.71 µM

C[N+](C)(C)CC1CO1 (configuration not stated)
inactive: Potency [1] | Potency [7] | Potency [8] | Potency [9] | Potency [10] | Potency [5] | Potency [6]
active: Potency [3] 13.7 µM

CC(C)C1(C)N=C(c2ncccc2C(=O)O)NC1=O (configuration not stated)
inactive: Potency [1] | Potency [4] | Potency [7] | Potency [5]

C=CCc1ccc(OC(=O)Cc2ccccc2)c(OC)c1
inactive: Potency [1] | Potency [7] | Potency [5] | Potency [6]

CCOP(=S)(S)OCC
inactive: Potency [1] | Potency [3] | Potency [4] | Potency [7] | Potency [8] | Potency [10] | Potency [5] | Potency [6]

— PubChem BioAssay (Tox21)
